The results in this text go back to the supplement of paper PMC10037445.

Over roughly 2,900 compounds, “NF-kB SEAP reporter activity, fold change vs agonist alone” has its median near 0.99; the highest 2% begin near 2.6. The entries come from a sample that favours the highest values as a whole.

The subject of experiment [1] is RAW-Dual. In words: NF-kB SEAP reporter activity, fold change vs agonist alone; cytotoxicity flag (confluency mask): not cytotoxic; higher = enhanced NF-kB activity. An outline of the steps:
(§1)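 RAW-Dual macrophages (50,000 cells/well in DMEM, 384-well plates) received 50 nL of library stock by pin tool, then a PRR agonist 1 h later, and were kept at 37 °C, 5% CO2. After 20 hours, supernatant was read for IRF by QuantiLuc luminescence and for NF-κB by QuantiBlue absorbance at 620 nm. Reporter activity is fold change over agonist-alone wells. Cytotoxic wells had IncuCyte confluency below 70% of agonist controls in both mask sets.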

Experiment [2] relates to RAW-Dual. Put plainly: NF-kB SEAP reporter activity, fold change vs agonist alone; higher = enhanced NF-kB activity. The procedure, abridged:
as §1

Experiment [3] concerns RAW-Dual. Put plainly: NF-kB SEAP reporter activity, fold change vs agonist alone; cytotoxicity flag (confluency mask): cytotoxic (confluency <70% of control); higher = enhanced NF-kB activity. An outline of the steps:
as §1

[4] abbreviates: agonist: ODN 1826 (TLR9) 0.5 ug/mL.
Where [5] appears, read: agonist: Pam2CSK4 (TLR2/6) 0.1 ug/mL.
The mark [6] stands for this setting: agonist: Pam3CSK4 (TLR2/1) 0.1 ug/mL.
Where [7] appears, read: library stock concentration (final ~1000-fold dilution): 10 mM, cytotoxicity flag (confluency mask): cytotoxic (confluency <70% of control), agonist: Imiquimod (TLR7) […].
[8] abbreviates: library stock concentration (final ~1000-fold dilution): 10 mM, cytotoxicity flag (confluency mask): cytotoxic (confluency <70% of control), agonist: MPLA (TLR4) […].
[9] abbreviates: library stock concentration (final ~1000-fold dilution): 10 mM, cytotoxicity flag (confluency mask): not cytotoxic, agonist: Imiquimod (TLR7) […].
Where [10] appears, read: library stock concentration (final ~1000-fold dilution): 10 mM, cytotoxicity flag (confluency mask): not cytotoxic, agonist: MPLA (TLR4) […].

Consider `CCCCN(Cc1ccc(C(=O)NO)cc1)C(=O)Nc1ccccc1` (library stock concentration (final ~1000-fold dilution): 10 mM), for which the “NF-kB SEAP reporter activity” value was 6.63 in experiment [1] (agonist: LPS (TLR4) 0.1 ug/mL), 2.5 in experiment [1] (setting [4]), 1.18 in experiment [1] (setting [5]) and 1.73 in experiment [1] (setting [6]).
For `COc1cc(C(=O)N(CCCc2ccccc2)Cc2ccc(CC(=O)O)cc2)cc(OC)c1C` (library stock concentration (final ~1000-fold dilution): 10 mM), in that order: 1.19, 0.976, 0.823 and 0.908.
As to `CC(C)CNc1ccnc(NCc2csc(-c3ccccc3)n2)n1.Cl`, the “NF-kB SEAP reporter activity” value in experiment [2] (setting [7]) is 1.85; in experiment [2] (setting [8]) it was 1.47.
`CC(C)CNc1ccnc(NCc2csc(-c3ccccc3)n2)n1.Cl` (library stock concentration (final ~1000-fold dilution): 10 mM): the “NF-kB SEAP reporter activity” value in experiment [3] (agonist: LPS (TLR4) 0.1 ug/mL) was 1.62; in experiment [3] (setting [4]), 0.221; in experiment [3] (setting [5]), 0.625; in experiment [3] (setting [6]), 0.446.
For `Nc1ccn(C2OC(CO)C(O)C2(F)F)c(=O)n1` (centres undefined), the “NF-kB SEAP reporter activity” value came to 2.14 in experiment [2] (setting [7]) and 1.35 in experiment [2] (setting [8]).
As to `Nc1ccn(C2OC(CO)C(O)C2(F)F)c(=O)n1` (centres undefined) (library stock concentration (final ~1000-fold dilution): 10 mM), the “NF-kB SEAP reporter activity” value in experiment [3] (agonist: LPS (TLR4) 0.1 ug/mL) was 0.91; in experiment [3] (setting [4]) it was 1.88; in experiment [3] (setting [5]), 1.18; in experiment [3] (setting [6]), 1.05.
On to `CCCCCCOC(=O)c1cc(O)c(=O)c2c(O)c(O)c(OC)cc2c1`, for which the “NF-kB SEAP reporter activity” value in experiment [2] (setting [9]) stood at 1.2; in experiment [2] (setting [10]), 0.857.
In the case of `CCCCCCOC(=O)c1cc(O)c(=O)c2c(O)c(O)c(OC)cc2c1` (library stock concentration (final ~1000-fold dilution): 10 mM), the “NF-kB SEAP reporter activity” value is 0.614 in experiment [1] (agonist: LPS (TLR4) 0.1 ug/mL), 0.459 in experiment [1] (setting [4]), 0.599 in experiment [1] (setting [5]) and 0.895 in experiment [1] (setting [6]).
With `NC(=O)c1cccc2nc(-c3ccc(C4CCCN4)cc3F)[nH]c12` (centres undefined), the “NF-kB SEAP reporter activity” value in experiment [2] (setting [9]) was 1.14; in experiment [2] (setting [10]), 0.748.
Turning to `NC(=O)c1cccc2nc(-c3ccc(C4CCCN4)cc3F)[nH]c12` (centres undefined) (library stock concentration (final ~1000-fold dilution): 10 mM), the “NF-kB SEAP reporter activity” value in experiment [1] (agonist: LPS (TLR4) 0.1 ug/mL) was 0.553; in experiment [1] (setting [4]), 0.198; in experiment [1] (setting [5]) it was 1.03; in experiment [1] (setting [6]) it was 1.
For the compound `COC(=O)CC(O)(CCCC(C)(C)O)C(=O)OC1C(OC)=CC23CCCN2CCc2cc4c(cc2C13)OCO4` (centres undefined), the results for the “NF-kB SEAP reporter activity” value in experiment [2] (setting [7]) and in experiment [2] (setting [8]) were 0.141 and 0.255, respectively.
Take `COC(=O)CC(O)(CCCC(C)(C)O)C(=O)OC1C(OC)=CC23CCCN2CCc2cc4c(cc2C13)OCO4` (centres undefined) (library stock concentration (final ~1000-fold dilution): 10 mM): the “NF-kB SEAP reporter activity” value in experiment [3] (agonist: LPS (TLR4) 0.1 ug/mL) stood at 0.397; in experiment [3] (setting [4]), 0.169; in experiment [3] (setting [5]), 0.0771; in experiment [3] (setting [6]), 0.133.
As to `Cc1ccc(C(=O)N(CCCN)C(c2oc3cc(Cl)ccc3c(=O)c2Cc2ccccc2)C(C)C)cc1.Cl` (centres undefined), the “NF-kB SEAP reporter activity” value in experiment [2] (setting [9]) is 0.905; in experiment [2] (setting [10]), 1.03.
Take `Cc1ccc(C(=O)N(CCCN)C(c2oc3cc(Cl)ccc3c(=O)c2Cc2ccccc2)C(C)C)cc1.Cl` (centres undefined) (library stock concentration (final ~1000-fold dilution): 10 mM): the “NF-kB SEAP reporter activity” value was determined as 0.189 in experiment [1] (agonist: LPS (TLR4) 0.1 ug/mL), 0.953 in experiment [1] (setting [4]), 0.344 in experiment [1] (setting [5]) and 0.73 in experiment [1] (setting [6]).
Take `Oc1cc(CNC(=S)/C=C/c2cc(O)c(O)c(Br)c2)cc(O)c1O`: the “NF-kB SEAP reporter activity” value is 1.78 in experiment [2] (setting [9]) and 2.29 in experiment [2] (setting [10]).
On to `Oc1cc(CNC(=S)/C=C/c2cc(O)c(O)c(Br)c2)cc(O)c1O` (library stock concentration (final ~1000-fold dilution): 10 mM), for which the “NF-kB SEAP reporter activity” value in experiment [1] (agonist: LPS (TLR4) 0.1 ug/mL) amounted to 3.51; in experiment [1] (setting [4]), 2.77; in experiment [1] (setting [5]), 1.67; in experiment [1] (setting [6]), 0.821.
`Cc1cc2c(F)c(Oc3ncnn4cc(OCC(C)OC(=O)C(C)N)c(C)c34)ccc2[nH]1` (centres undefined): the “NF-kB SEAP reporter activity” value turned out to be 1.98 in experiment [2] (setting [7]) and 1.72 in experiment [2] (setting [8]).
With `Cc1cc2c(F)c(Oc3ncnn4cc(OCC(C)OC(=O)C(C)N)c(C)c34)ccc2[nH]1` (centres undefined) (library stock concentration (final ~1000-fold dilution): 10 mM), the “NF-kB SEAP reporter activity” value in experiment [3] (agonist: LPS (TLR4) 0.1 ug/mL) was 1.52; in experiment [3] (setting [4]), 0.94; in experiment [3] (setting [5]), 0.759; in experiment [3] (setting [6]), 1.13.
As to `Nc1ccn(CC(CO)OCP(=O)(O)O)c(=O)n1` (centres undefined), the “NF-kB SEAP reporter activity” value in experiment [2] (library stock concentration (final ~1000-fold dilution): 10 mM water, cytotoxicity flag (confluency mask): not cytotoxic, agonist: Imiquimod (TLR7) […]) turned out to be 0.956; in experiment [2] (library stock concentration (final ~1000-fold dilution): 10 mM water, cytotoxicity flag (confluency mask): not cytotoxic, agonist: MPLA (TLR4) […]), 1.04.
Turning to `Nc1ccn(CC(CO)OCP(=O)(O)O)c(=O)n1` (centres undefined) (library stock concentration (final ~1000-fold dilution): 10 mM water), the “NF-kB SEAP reporter activity” value in experiment [1] (agonist: LPS (TLR4) 0.1 ug/mL) is 1.2; in experiment [1] (setting [4]), 1.23; in experiment [1] (setting [5]), 1.32; in experiment [1] (setting [6]), 1.29.
On the same counts, the results for `O=C(c1cn(Cc2cncn2Cc2ccc(Br)cc2)cc1-c1cccc2ccccc12)N1CCOCC1` (library stock concentration (final ~1000-fold dilution): 10 mM) are 2.82, 1.54, 0.96 and 1.16.
For `O=C(c1cn(Cc2cncn2Cc2ccc(Br)cc2)cc1-c1cccc2ccccc12)N1CCOCC1`, the results for the “NF-kB SEAP reporter activity” value in experiment [2] (setting [9]) and in experiment [2] (setting [10]) were 1.35 and 1.46, respectively.
For `O=C1NC(=O)C(c2cn3c4c(cccc24)CCC3)C1c1c[nH]c2ccccc12` (centres undefined), in that order: 2.44 and 1.84.
With `O=C1NC(=O)C(c2cn3c4c(cccc24)CCC3)C1c1c[nH]c2ccccc12` (centres undefined) (library stock concentration (final ~1000-fold dilution): 10 mM), the “NF-kB SEAP reporter activity” value was found to be 3.41 in experiment [1] (agonist: LPS (TLR4) 0.1 ug/mL), 2.7 in experiment [1] (setting [4]), 1.49 in experiment [1] (setting [5]) and 1.4 in experiment [1] (setting [6]).
